Jurkat NFkB inh = inhibitors of the PMA/ionomycin-induced NF-kB reporter in Jurkat cells. PMA/ionomycin-induced NF-kB luciferase reporter, luminescence. inhibition, % at 4 µM. hit rate 0.53% among 330,000. AID 435003; in the data active = inhibition above about 50%
Beta apoptosis = blocks beta cell apoptosis; INS-1E cytokine-induced death, ATP luminescence, 48 h; percent of positive-control rescue, neutral wells zero; hit rate 0.8% among 300,000; AID 435005; protection from apoptosis, % (test concentration not listed);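 active = Every replicate reaches about 75%, or at least half do and their mean reaches it too, limit read from the data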;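 also: higher means more ATP so stronger rescue from cytokine killing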
Gli-Sufu block = Gli-Sufu pathway antagonism; inhibition, % at 5 µM; AID 588413; Sufu-KO-LIGHT fibroblasts, Gli luciferase reporter luminescence; hit rate 0.74% among 340,000;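 active = inhibition above about 55%, limit read from the data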
697 NFkB inh = lowers PMA/ionomycin-induced NF-kB signal in 697 B cells | inhibition, % at 4 µM | 697 B-cell NF-kB luciferase reporter, 16 h | hit rate 0.33% among 330,000; in the data active = inhibition above about 35%
A number is an active result; 0 = inactive; - = no result shown. The list is not random: actives were taken first. Their share in the collection is about 1.8%.

SMILES | Jurkat NFkB inh | Beta apoptosis | Gli-Sufu block | 697 NFkB inh
CCc1nonc1NC(=O)COc1ccc(Cl)c(C)c1 | 0 | 0 | 0 | 0
Cc1onc(-c2ccccc2)c1C(=O)N1CCN(c2ccccc2)CC1 | 0 | 0 | 0 | 0
C(=C\c1nc(N2CCCCCC2)c2ccccc2n1)/c1ccccc1 | 0 | 109 | 0 | 0
O=C(OCn1ncc(Br)c(Br)c1=O)c1c(F)cccc1F | - | 111.8 | - | -
Cc1cc(-n2c(SCC(=O)Nc3ccc(F)c(F)c3)nc3n[nH]c(C)c3c2=N)ccc1Cl | 0 | 76 | 0 | 0
COc1ccc(-n2nc(C(C)=O)c(=O)[nH]c2=O)cc1 | 0 | 0 | 0 | 0
NC(=S)N/N=C/c1c(O)c(Br)cc2oc3c(c12)CCCC3 | 0 | 82 | 0 | 0
COc1ccc(OC)c(NC(=O)CN(Cc2ccc(F)cc2)C2CCCCC2)c1 | 0 | 100 | 0 | 0
CCOc1cccc(/C=N/NC(=O)c2ccc3c(c2)OCCO3)c1O | 0 | 91.6 | 0 | 0
CCOc1ccc(-n2c(SCC(=O)Nc3ccc4c(c3)OCO4)nc3c(c2=O)SCC3)cc1 | - | - | 0 | -
Cc1ccc(SCCNC(=O)c2ccccc2C)cc1 | 0 | 0 | 0 | 0
CN1CCN(c2ccc(CNS(=O)(=O)Cc3cccc(C(F)(F)F)c3)cc2)CC1 | 0 | 86.5 | 0 | 0
Cc1cc(-c2ccccc2)n(-c2cc(N/N=C/c3ccccc3O)ncn2)n1 | - | 77.3 | 0 | -
Cc1nc2ccccc2c(=O)n1/N=C/c1ccco1 | 0 | 0 | 0 | 0
CC(C)(C)N=C(NS(=O)(=O)c1cccs1)c1ccccc1 | 0 | - | 0 | 0
COc1ccc(OC)c(S(=O)(=O)NC2CCN(Cc3ccccc3)CC2)c1 | 0 | 0 | 0 | 0
N#Cc1c(N)nc2c(c1-c1ccncc1)CCCCC2 | 0 | 0 | 0 | 0
O=C(/C(=C/c1ccc(Cl)cc1)c1nc2ccccc2[nH]1)c1cccs1 | 0 | 126.0 | 0 | 0
CC1CCCCN1CCNC(=O)c1ccc2c(c1)N(Cc1ccccc1F)C(=O)c1ccccc1S2=O (configuration not stated) | 0 | 0 | 0 | 0
COc1cccc2c1C(=O)c1c(O)c3c(c(O)c1C2=O)CC(O)(C(C)=O)CC3OC1CC(O)C(O)C(C)O1 (configuration not stated) | - | - | 55 | -
O=C(Nc1cccc(C(F)(F)F)c1)Nc1ccc(N2CCCC2)c(S(=O)(=O)Nc2ccccc2Cl)c1 | 0 | 103.0 | 0 | 0
c1ccc(-c2noc(-c3ccncc3)n2)nc1 | 0 | 0 | 0 | 0
S=C(Nc1ccc(Nc2ccccc2)cc1)Nc1ccccn1 | 0 | 86.2 | 0 | 0
CC(=O)c1ccc(NC(=O)/C(Cl)=C/c2ccccc2)cc1 | 0 | 0 | 0 | 0
CCn1cc(C(=O)O)c(=O)c2cnc(N3CCN(C(=S)Nc4ccccc4Cl)CC3)nc21 | 0 | 0 | 0 | 0
SMILES | Jurkat NFkB inh | Beta apoptosis | Gli-Sufu block | 697 NFkB inh
COC(=O)c1ccc(NC(=O)CN2C(=O)c3ccccc3S2(=O)=O)cc1 | 0 | 0 | 0 | 0
S=C1NC[C@H](c2ccccc2)N1CCCCC1CCCCC1 | 0 | 0 | 0 | 0
O=C(Nc1ccc(Br)c(C(F)(F)F)c1)c1ccc(C(F)(F)F)cc1 | 0 | 74 | 0 | 0
c1ccc(Oc2ccc3ccccc3n2)cc1 | 0 | 0 | 0 | 0
COc1cc(OC)c(-c2nc(-c3ccncc3)no2)cc1OC | 0 | 0 | 0 | 0
Cc1noc(C)c1COc1ccccc1C(=O)N1CCN(c2cccc(Cl)c2)CC1 | 0 | 0 | 0 | 0
COc1ccccc1NS(=O)(=O)c1cccc(NC(=O)c2[nH]c(C)c(C(C)=O)c2C)c1 | 0 | 75.7 | 0 | 0
CN1Cc2sc(NC(=S)NC(=O)c3ccccc3)c(C#N)c2CC1(C)C | 0 | 0 | 60.1 | 0
CCOc1cc(/C=C(\C#N)C(=O)Nc2ccc(S(N)(=O)=O)cc2)ccc1OCCN1CCOCC1 | 0 | 0 | 0 | 0
CCOC(=O)/C(=C\c1ccccc1)C(=O)c1cc(C(C)=O)c(Nc2ccccc2)s1 | 0 | 98 | 0 | 0
O=C(Nc1ccccc1)C(=O)Nc1ccccn1 | 0 | 0 | 0 | 0
N/C(=N\OC(=O)c1cccc(Cn2cc(C(F)(F)F)ccc2=O)c1)c1ccc(Cl)cc1 | 0 | 112.8 | 0 | 0
CC(=O)OC1COC(OC2C(O)C(C)OC(OC3C(OC4CCC5(C)C(CCC6(C)C5CC=C5C7CC(C)(C)CCC7(C(=O)O)CCC56C)C4(C)CO)OCC(O)C3O)C2O)C(O)C1OC(C)=O (configuration not stated) | 0 | 107 | - | 0
CCCCNC(=O)CN1C(=O)c2cccc(N)c2C1=O | - | - | 0 | -
COC(=O)c1ccc(Oc2nc(C)cc(Oc3ccccc3)n2)cc1 | 0 | 0 | 0 | 0
Cc1ccc(NC(=O)CNc2cccc(S(=O)(=O)N3CCCC3)c2)cc1F | 0 | 0 | 0 | 0
COC(=O)c1cc(C)nc2c1C(=O)C(=O)C=C2N1CCOCC1 | 0 | 104 | 0 | 0
C=C1C(O)C[C@H]2C(=C)CCC3[C@H](OC(=O)[C@]3(O)CO)[C@@H]12 (some centres not stated) | 0 | 0 | 0 | 0
Cc1cc(=O)[nH]c(N/N=C/c2ccccn2)n1 | 0 | 95.0 | 0 | 0
Cn1c(SCC(=O)N/N=C/c2ccc([N+](=O)[O-])s2)nnc1-c1ccc(Cl)cc1 | 0 | 89 | 0 | 0
NS(=O)(=O)c1ccc(NC(=O)CSc2ccccc2)cc1 | 0 | 0 | 0 | 0
COc1cc(NC(=O)CCN2CCOCC2)cc(OC)c1 | 0 | 0 | 0 | 0
Cc1cc2ncn(C(=O)c3cc(-c4ccccc4)nc4ccccc34)c2cc1C | 0 | 0 | 0 | 0
COc1cc(C=O)ccc1Oc1cnccn1 | 0 | 0 | 0 | 0
COc1cccc(CN(CC(=O)NC2CCCC2)C(=O)c2csnn2)c1 | 0 | 0 | 0 | 0
SMILES | Jurkat NFkB inh | Beta apoptosis | Gli-Sufu block | 697 NFkB inh
O=C(OCCC12CC3CC(CC(C3)C1)C2)c1ccc(NCc2cc(O)ccc2O)cc1 | - | - | 82.2 | -
O=S(=O)(c1ccc2nc(Nc3ccccc3)ccc2c1)N1CCCCC1 | 0 | 103.1 | 0 | 0
CC1=NN(c2nc(-c3ccc(C)cc3)cs2)C(=O)C1N=Nc1ccc(C(N)=O)cc1 (configuration not stated) | - | 78.5 | 0 | -
O=C(Nc1ccc(O)c(-c2nc3ccccc3o2)c1)C1(c2ccc([N+](=O)[O-])cc2)CCCC1 | 0 | 0 | 0 | 0
CC(Sc1nnc2c(n1)[nH]c1ccccc12)C(=O)N(C)C1CCCCC1 (configuration not stated) | 0 | 100.4 | 0 | 0
COc1ccc(-c2noc(-c3ccc(Br)o3)n2)cc1 | 0 | 0 | 0 | 0
COc1ccc(Sc2nc(-c3ccccn3)ncc2OC)cc1 | 0 | 89.5 | 0 | 0
Nc1c(N(CCC2=CCCCC2)C(=O)COc2ccc(F)cc2)c(=O)[nH]c(=O)n1Cc1ccccc1 | 0 | 97 | 0 | 0
c1ccc(-c2nc(NCc3ccco3)c3ccccc3n2)nc1 | 0 | 101.4 | 0 | 0
COc1cc(/C=C(/C(=O)c2cccs2)c2nc3ccccc3[nH]2)ccc1O | 0 | 83.2 | 0 | 0
O=C(N/N=C/c1ccc(O)c2ncccc12)c1cccc(Br)c1 | 0 | 109 | 0 | 0
Oc1c(CN2CCCCC2)cc(Br)c2cccnc12 | 0 | 96 | 0 | 0
COc1cc(/C=C2\CC/C(=C\c3cc(OC)c(O)c(OC)c3)C2=O)cc(OC)c1O | 0 | 89 | 0 | 0
